Measurements: PubChem BioAssay AID449762 (Southern Research Specialized Biocontainment Screening …, 2010)
Among all 330,000 compounds or so, about 1,900 (0.58%) were called active. Roughly 4% stayed inconclusive and do not appear here. The list is a sample of the results. Entries with a potency or affinity are not part of this list. Values without a mark were called inactive. No stated cut-off is given here; in the data, inconclusive means inhibition above about 70% without an active follow-up result; inactive means below that.

Assay: M. tuberculosis growth inhibition, HTS (AID 449762);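 further: bacterial growth assessed after seven days of incubation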
Details: M. tuberculosis H37Rv growth inhibition, 7H9 media; at 25 µM; hits give high values

Row | SMILES | inhibition [%]
1 | Cc1cccc(-n2c(-c3csc4ccccc34)n[nH]c2=S)c1 | 2.9
2 | CC(=O)Nc1nonc1NC(=O)CSc1ccccn1 | -2.12
3 | Cc1nonc1NC(=O)CSc1ccccn1 | 2.01
4 | CN1C(=O)c2ccccc2N(C)C1c1cccc(O)c1 (stereo not given) | 0.25
5 | O=C(CN1C(=O)c2cccc3cccc1c23)NCc1ccccn1 | -1.94
6 | COc1ccc(S(=O)(=O)Nc2cccc(S(=O)(=O)N3CCCC3)c2)cc1OC | -4.75
7 | CCOC(=O)CCCNC(=O)COC(=O)c1cc(C)cc(C)c1 | -0.59
8 | CCOC(=O)CCCNC(=O)COC(=O)c1ccc(O)cc1 | -6.12
9 | COc1cc(NS(=O)(=O)c2c(C)[nH]c(C)c2C(=O)N2CCCCC2)cc(OC)c1OC | 7.96
10 | COc1ccccc1C(=O)N/C(N)=N/c1nc2ccccc2o1 | 0.95
11 | O=C(NC(=Nc1nc2ccccc2o1)NC(=O)c1ccccc1)c1ccccc1 | 3.54
12 | CCC(=O)N(Cc1ccco1)Cc1cc2cc3c(cc2[nH]c1=O)OCO3 | 3.54
13 | S=C(NCCc1ccccc1)N1CCN(C23CC4CC(CC(C4)C2)C3)CC1 | 7.41
14 | CCN1CCN(C2CCCCC2NS(=O)(=O)c2ccccc2)CC1 (stereo not given) | -5.99
15 | COc1ccc2oc(C(=O)Nc3nc4ccccc4[nH]3)c(C)c2c1 | 25.6
16 | Cc1c(C(=O)Nc2nc3ccccc3[nH]2)oc2ccc(Br)cc12 | 64.1
17 | CCC(C)(C)NC(=O)Cn1c(-c2ccc(C)cc2)noc1=O | -4.07
18 | Cc1ccc(C(=O)Cn2c(-c3ccccc3)noc2=O)cc1 | 2.22
19 | Cn1ccc(-c2ccccc2)c(C#N)c1=O | -0.87
20 | Cc1ccc2nc(SCC(=O)NCC3CCCO3)c(C#N)cc2c1 (stereo not given) | 9.97
21 | Cc1ccccc1OCCCCCn1ccnc1 | -16.2
22 | Clc1ccccc1OCCCCn1ccnc1 | -6.48
23 | COc1ccccc1NC(=O)C(C)OC(=O)/C(=C/c1ccccc1)NC(C)=O (stereo not given) | 5.35
24 | O=C(Nc1ccc2c(c1)OCO2)c1cccs1 | -1.92

Row | SMILES | inhibition [%]
25 | O=C(Nc1ccc2c(c1)OCO2)c1ccc(Br)s1 | 65
26 | O=c1[nH]nc(-c2ccc(F)cc2)cc1Cc1ccccn1 | 1.36
27 | CCC(C)(C)NC(=O)C(c1ccc(OC)cc1)N(C(=O)CCC(=O)Nc1cc(C)on1)c1ccccc1OC (stereo not given) | -10.6
28 | O=[N+]([O-])c1ccccc1/C=C/CN1CCCCC1 | -9.58
29 | O=C(Nc1ccn(Cc2c(F)c(F)c(F)c(F)c2F)n1)c1ccc(COc2ccccc2Cl)cc1 | -14
30 | O=C(Nc1ccn(Cc2c(F)c(F)cc(F)c2F)n1)c1ccc(COc2ccccc2Cl)cc1 | 0.39
31 | CCCOC(=O)C1NC(=O)N2C(C(=O)OCCC)C(C)(C)S[C@H]12 (stereo not given in full) | -1.23
32 | c1ccc(CSc2ccc(-c3ccccn3)nn2)nc1 | 7.58
33 | c1ccc(-c2ccc(SCc3cccnc3)nn2)nc1 | -8.38
34 | CC(=O)c1ccc(NC(=O)C(C)Sc2nnc3ccccn23)cc1 (stereo not given) | -6.02
35 | C=CCn1c(O)c(N=Nc2ccccc2)c2ccccc21 | 19.4
36 | C=CCn1c(O)c(N=Nc2ccccc2C)c2ccccc21 | 53.8
37 | O=C(Nc1ccc(C(=O)N2CCCC2)cc1)Nc1ccc(Cl)cc1Cl | -2.35
38 | CC(C)c1nc(NCCO)c2nnn(Cc3ccccc3)c2n1 | -8.58
39 | COc1ccc(-n2nc(C(=O)NCC(=O)Nc3cc(C)ccc3OC)c3ccccc3c2=O)c(OC)c1 | 12.5
40 | c1ccc(Cn2c[n+](Cc3ccccc3)c3ccccc32)cc1 | 2.04
41 | Cc1ccc(OCC(O)CN2CCN(c3ccc(C)cc3)CC2)cc1 (stereo not given) | 10.5
42 | CO/N=C/CC(=O)Nc1ccc(F)cc1F | -4.1
43 | O=C(CCNC(=O)c1ccc([N+](=O)[O-])cc1)Nc1ccc(F)cc1F | 17.9
44 | O=C(COC(=O)c1ccc(F)cc1F)NCc1ccc2c(c1)OCO2 | 2.2
45 | O=C(Nc1ccc2c(c1)OCCO2)C1CC(c2ccc(F)cc2)=NO1 (stereo not given) | -3.61
46 | C=CCOc1ccc(C2=NOC(C(=O)Nc3ccc4c(c3)OCCO4)C2)cc1OC (stereo not given) | 4.17
47 | COc1cccc(-c2nnc3sc(C4CCCCC4)nn23)c1 | 66.4
48 | COc1ccccc1-c1nnc2sc(C3CCCCC3)nn12 | -3.09

Row | SMILES | inhibition [%]
49 | CC(CN1CCCC1)OC(=O)c1ccc(Cl)cc1Cl (stereo not given) | 4.38
50 | CC(=O)c1ccc(N2CCN(C(=S)NCCCN(C)C)CC2)cc1 | 3.66
51 | CCCCNC(=S)N1CCN(c2ccc(C(C)=O)cc2)CC1 | 7.05
52 | COc1ccc(-c2sc(Nc3ccccc3)n[n+]2-c2ccc(F)cc2)c(C)c1C | 1.59
53 | CC(C)c1ccccc1NC(=O)CC1(CC(=O)O)CCCC1 | -1.9
54 | Cc1ccc(N2C(=O)[C@@H]3Cc4ccccc4CN3C2=O)cc1 | 1.44
55 | O=[N+]([O-])c1c(C(Cl)Cl)nn(-c2ccccc2)c1N1CCCC1 | -9.83
56 | O=[N+]([O-])c1c(C(Cl)Cl)nn(-c2ccccc2)c1N1CCOCC1 | 5.81
57 | Cc1cc(C)n(-c2ccc(C(=O)NCc3cccs3)cc2)n1 | -8.74
58 | COc1ccc(-c2cc(N)n(S(=O)(=O)c3ccc(C)cc3)n2)c(OC)c1 | -6.16
59 | Cc1cc(/C=C2\SC(=O)N(C)C2=O)c(C)n1-c1ccc(S(N)(=O)=O)cc1 | -2.91
60 | Cc1ccc(-n2c(C)cc(/C=C3\SC(=O)NC3=O)c2C)cc1 | 7.2
61 | Nc1ccc(-c2cc(-c3ccc(N)cc3)nc(-c3ccccc3)n2)cc1 | -2.43
62 | COc1ccccc1N1CCN(C(c2cccs2)C(C)NC(=O)C(=O)N2CCCCC2)CC1 (stereo not given) | 3.15
63 | Cc1cc(C(=O)Nc2c(C)nn(Cc3ccccc3Cl)c2C)no1 | -4.86
64 | Cc1ccc(S(=O)(=O)Oc2cccc(/C=N/Nc3ccc(C(=O)O)cc3)c2)cc1 | 20.9
65 | O=C(Cc1cccs1)N1CCCC(c2nc3c(nnn3Cc3ccc(F)cc3)c(=O)[nH]2)C1 (stereo not given) | -5.77
66 | CC(C)(C)c1ccc(Cn2nnc3c(=O)[nH]c(C4CCCN(C(=O)c5cccs5)C4)nc32)cc1 (stereo not given) | 11.9
67 | COc1c(/C=N/NC(N)=S)c(C)nn1-c1ccccc1 | 65.5
68 | CCC1CN(C(=O)N2CCC(C(=O)NCCc3ccccc3OC)CC2)c2ccccc2O1 (stereo not given) | 2.39
69 | CCCc1cc2c(cc1NC(=O)c1ccco1)OCO2 | 0.1
70 | CCCc1cc2c(cc1NC(=O)c1ccccc1F)OCO2 | 42
71 | CCCCNC(=S)N(C)/N=C/c1ccc(OCC(=O)Nc2ccc(OC)cc2)c(OC)c1 | 5.57
72 | O=C(NNC(=O)c1cccc(-n2cnnn2)c1)c1ccccc1 | 4.62

Row | SMILES | inhibition [%]
73 | COc1ccc(CCN2CCCC(CN(C)Cc3cc(OC)c(OC)c(OC)c3)C2)cc1 (stereo not given) | 2.86
74 | CCCCCCCCNC(=O)/C(C#N)=C/c1ccccc1[N+](=O)[O-] | 9.84
75 | O=[N+]([O-])c1ccc(N=Cc2ccc(Br)c([N+](=O)[O-])c2)cc1 | -2.74
76 | C(=Nc1ccc(Nc2ccccc2)cc1)c1ccc2ccccc2c1 | 1.29
77 | Cc1ccc(NC(=O)CCSc2ccccn2)cc1 | -4.42
78 | Cc1cccc(N2CCN(C(=O)C3CCN(S(=O)(=O)c4cccc5cccnc45)CC3)CC2C)c1 (stereo not given) | -1.75
79 | Cc1cc(C)c(NC(=O)COC(=O)Cn2nc(-c3ccccc3)oc2=O)c(C)c1 | 3.1
80 | C=C1C(=O)O[C@@H]2C[C@@H](C)[C@H]3C=CC(=O)[C@]3(O)C[C@@H]12 | 7.75
81 | C[C@@H]1C[C@H]2OC(=O)C3(CO3)[C@H]2[C@H](O)[C@]2(C)C(=O)C3OC3[C@@H]12 (stereo not given in full) | -4.69
82 | Cc1cccc(NC(=O)NNC(=O)COc2ccc3ccccc3c2)c1 | -0.35
83 | COc1ccc(OC)c(C(c2nnnn2C2CCCC2)N2CCN(c3ccc(F)cc3)CC2)c1 (stereo not given) | 4.35
84 | O=C1C(=O)N(c2ccccn2)C(c2ccc(F)cc2)/C1=C(/O)c1ccc(Br)cc1 (stereo not given) | -4.6
85 | CC1CCCC(NC(=O)CSC2CCCCC2)C1C (stereo not given) | 3.14
86 | CC1CCCC(NC(=O)NC(=O)COC(=O)c2ccc(O)cc2O)C1C (stereo not given) | 0.995
87 | Cc1cccc(OCC(=O)NNC(=O)Cn2c(=O)cnc3ccccc32)c1 | -8.21
88 | O=C(CSc1nc(=O)n2ccccc2n1)Nc1cccc2ccccc12 | 5.25
89 | N#Cc1ccccc1OCC(=O)N1N=C(c2cccs2)CC1c1ccco1 (stereo not given) | 1.37
90 | c1ccc(-c2cn3c(n2)CCC3)cc1 | -1.06
91 | c1ccc(-c2cc3ncccc3cn2)cc1 | -4.81
92 | O=C(Nc1cccc2c1CCCC2)c1ccccc1F | 10.2
93 | CC(=O)c1ccc(-n2c(CCC(=O)O)ccc2-c2cccs2)cc1 | -2.12
94 | NC(=O)c1ccc(-n2c(CCC(=O)O)ccc2-c2cccs2)cc1 | -1.94
95 | CCc1ccc(NC(=O)CC2C(=O)N(c3ccc(OC)cc3)C(=O)N2CCOC)cc1 (stereo not given) | -1.31
